Rows were chosen to be rich in hits. Some 2.1% of all compounds tested hit in one or more screens of this group.
D2 antagonist – D2 dopamine receptor (human) antagonism. P14416. HEK293 TREx D2 cells, calcium flux, dopamine EC80. inhibition, % at 10 µM. hit rate 2% among 340,000; in the data active means inhibition above about 30%; inactive means below that, where a call was filed; further: 0% is about no effect
Target sequence (P14416 whole entry, looked up): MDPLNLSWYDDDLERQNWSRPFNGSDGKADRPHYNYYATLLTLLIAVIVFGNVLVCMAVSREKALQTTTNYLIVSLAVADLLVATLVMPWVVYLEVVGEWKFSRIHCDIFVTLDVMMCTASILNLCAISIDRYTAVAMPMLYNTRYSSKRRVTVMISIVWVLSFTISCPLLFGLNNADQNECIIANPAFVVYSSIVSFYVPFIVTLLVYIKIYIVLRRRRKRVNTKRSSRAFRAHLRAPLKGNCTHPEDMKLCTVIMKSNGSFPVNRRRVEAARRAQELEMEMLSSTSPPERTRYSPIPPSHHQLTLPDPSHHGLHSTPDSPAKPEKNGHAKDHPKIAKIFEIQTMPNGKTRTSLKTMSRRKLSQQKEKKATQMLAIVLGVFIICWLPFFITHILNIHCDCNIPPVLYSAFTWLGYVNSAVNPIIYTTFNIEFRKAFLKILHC
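Calcium flux kinetic readout in an inducible HEK293 TREx D2 line plated overnight at 30 C. After 180 s compound exposure, an EC80 dopamine challenge follows with another 180 s kinetic read to detect antagonism.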
D2 PAM-1 – positive allosteric modulators of human D2 dopamine receptor; potentiation, % at 10 µM; AID 485347; HEK293 T-REx D2, calcium flux, EC20 dopamine potentiation; P14416; hit rate 0.34% among 340,000;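 active means potentiation over 3 SD above the plate norm, cut at about 30% in these data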; further: 0% is about no effect
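Tetracycline-induced Hek293 Trex D2 cells, force-coupled to calcium, loaded with no-wash calcium dye. Compound added with 180 s kinetic read for agonism, then EC20 dopamine and a further 180 s read for potentiation.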
D2 ag-1 – D2 dopamine receptor (human) agonism; P14416; HEK293 T-REx D2 cells, calcium flux agonist mode; activation, % at 2 µM; hit rate 0.53% among 340,000; AID 485358;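 active means activation over 3 SD above normal in the single-dose calcium agonist read, cut at about 30% in these data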; further: 0% is about no effect
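HEK293 Trex D2 cells, tetracycline-induced, o/n 30 C 5% CO2; no-wash Ca dye, RT 30–90 min; 10-cycle baseline, 23 nl cpd added, kinetic Ca read 180 s; agonist hits = positive Ca response.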
D2 ag-2 – human D2 receptor agonism in beta-arrestin assay | P14416 | DiscoveRx PathHunter D2 beta-arrestin, luminescence, 90 min; 100% = 57 uM dopamine signal | activation, % (test concentration not listed) | hit rate 0.084% among 360,000; in the data active means activation above about 40%; inconclusive means between about 15% and that limit
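Agonist mode: compounds alone added to overnight-plated D2 PathHunter cells for 90 min at 37 C, with 57 uM final dopamine (EC100) defining full response. Beta-arrestin recruitment detected by chemiluminescent reagent, read after 1 h at ambient temperature.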
D2 PAM-2 – positive allosteric modulators of human D2 dopamine receptor. DiscoveRx D2 beta-arrestin cells, luminescence, 90 min; 100% = 57 uM dopamine signal. potentiation, % (concentration not given with the values). hit rate 0.23% among 360,000; in the data active means potentiation above about 50%; inconclusive means mostly about 30% to 49%
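PathHunter beta-arrestin assay in DiscoveRx D2 cells. Compounds were added with an EC20 of dopamine (50 nM final) for 90 min at 37 deg C. Luminescence was read 1 h after detection reagent, with 57 uM dopamine as the EC100 control.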
LDHA inh – blocks human lactate dehydrogenase A. AID 1347041. purified LDHA, NADH/diaphorase-resazurin fluorescence; hits give low values. P00338. activity change, % (values are at about 110 or 230 µM). hit rate 0.15% among 480,000; in the data active means activity change below about -30%; inconclusive means mostly about -25% to -30%;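 further: plate controls were DMSO wells for no effect and wells without enzyme for full effect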
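Enzyme activity of human lactate dehydrogenase 5 (2 nM; 0.06 mM NADH, 0.2 mM pyruvate, 5 min, RT) is measured via a resazurin/diaphorase fluorescence readout of residual NADH.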
Starred values were filed as active, the others as inactive; ? = inconclusive; . = no result shown.

SMILES | D2 antagonist | D2 PAM-1 | D2 ag-1 | D2 ag-2 | D2 PAM-2 | LDHA inh
Cc1nn(-c2nc3c(c(=O)n(Cc4ccccc4Cl)c(=O)n3C)n2C(C)C)c(C)c1C | . | . | . | . | . | 0.8
CCN(CC)c1ccc(NC(=O)CN2CCN(c3ccccc3OC)CC2)cc1 | . | -6.7 | -5.6 | . | . | 6.3
Cc1ccc(CCNC(=O)c2cc3c(s2)-c2ccccc2OC3)cc1 | . | -16.4 | 0.0 | . | . | -36.4*
COc1ccc(CCN(C)CCc2ccc(OC)c(OC)c2)cc1OC | . | . | . | -4.9 | -28.2 | -6.9
COc1ccc(N2CCN(C(=O)CCNS(=O)(=O)c3ccc(Br)s3)CC2)cc1 | 3.1 | 86.0* | 0.5 | -0.6 | -5.7 | -2.9
COc1cc(C(=O)NC2CC3CCCC(C2)N3Cc2ccccc2)cc(OC)c1OC (stereo not given) | 83.7* | -31.9 | -0.8 | -2.1 | -7.3 | -2.4
Cc1cc(NC2CCCCC2)nc2ccccc12 | 44.0* | -19.3 | -0.5 | -3.8 | -13.6 | 1.8
COc1ccc(C(=O)O/N=C(\N)c2ccc(Br)cc2)cc1 | 7.4 | -4.5 | -0.1 | ? | ? | -0.9
Cc1ccc(-c2noc(CCC(=O)NCCCN3CCN(c4cccc(Cl)c4)CC3)n2)cc1 | -18.3 | 8.5 | -0.2 | -4.9 | -43.7 | -1.4
O=C(/C=C/c1cccc([N+](=O)[O-])c1)OC1CCCCC1=O (stereo not given) | 31.1* | 1.4 | 1.9 | -5.3 | -3.5 | -2.8
O=C(/C=C/c1cccs1)c1cc2ccccc2o1 | . | . | . | . | . | 9.9
CC(C)(C)c1cc(-c2cc(Br)c(O)c(C(C)(C)C)c2)cc(Br)c1O | . | . | . | . | . | 5.3
CC(C)c1ccc2cc(C(=O)N(Cc3ccco3)C3CC3)[nH]c2c1 | . | . | . | . | . | -0.8
Cc1ccc(C(=O)Nc2cccc(C(F)(F)F)c2)cc1NC(=O)c1c[nH]c2cc(C(F)(F)F)ccc2c1=O | . | . | . | 0.6 | -2.7 | -1.0
Cc1cc(C)cc(C(=O)NCC(=O)OCN2C(=O)c3ccccc3C2=O)c1 | 44.1* | -3.6 | 0.1 | -3.7 | -8.3 | -0.2
COc1cccc2cc(-c3cc(=O)oc4ccc(OCC(C)=O)cc34)oc12 | -8.5 | -4.4 | 0.2 | -2.2 | 5.3 | -7.9
O=S1(=O)CC(N2CCN(c3ncccn3)CC2)CN1Cc1ccc(F)cc1 (stereo not given) | . | . | . | -3.3 | -3.3 | -9.1
O=C(COC(=O)C1(c2ccccc2)CC1)N1CCN(c2ccc(F)cc2)CC1 | 35.5* | 14.7 | -0.1 | -0.7 | -11.4 | -5.8
c1ccc(C2=Nn3c(nnc3-c3cnccn3)SC2)cc1 | . | . | . | . | . | -1.4
O=C(COC(=O)/C=C/c1cccc(C(F)(F)F)c1)NCc1ccccc1 | 33.0* | 12.2 | 1.4 | -3.9 | 5.1 | -3.9
O=C(CN(C1CCCCC1)S(=O)(=O)c1ccc(Br)cc1)N1CCCCCC1 | . | . | . | . | . | -7.4
COc1ccc(OCCCN2CCCC(C)C2)cc1 (stereo not given) | 12.7 | -15.8 | 0.0 | -3.7 | -12.3 | -8.9
OC1CC2CCC(C1)N2CCCN1c2ccccc2Sc2ccc(Cl)cc21 (stereo not given) | . | . | . | -0.2 | -14.3 | 3.4
COc1ccccc1NC(=O)c1ccc2c(c1)nnn2C | 71.0* | 3.1 | -0.4 | -6.0 | -1.6 | 0.1
O=C(Nc1cccc(F)c1)Nc1c[nH]c(=O)[nH]c1=O | 11.6 | -7.5 | 1.1 | -3.2 | -5.4 | -5.2
SMILES | D2 antagonist | D2 PAM-1 | D2 ag-1 | D2 ag-2 | D2 PAM-2 | LDHA inh
CCN(CC)S(=O)(=O)c1ccc(NC2CCN(Cc3ccccc3)CC2)nc1 | 36.3* | 16.6 | -0.2 | -1.0 | -7.0 | -6.3
Cc1n[nH]c(=S)n(/N=C/c2cccs2)c1=O | -10.9 | -5.7 | 0.8 | 1.0 | -3.3 | -31.1*
COc1ccc(CCNc2nc(-c3cc(OC)c(OC)c(OC)c3)cs2)cc1OC | . | . | . | . | . | 16.4
c1ccc2c(C3OCC4(CCCC4)CO3)cccc2c1 | . | . | . | 1.3 | -8.1 | -4.2
O=C(Nc1ccc2c(c1)CCCN2C(=O)c1ccco1)c1cc([N+](=O)[O-])ccc1Cl | 1.2 | -1.0 | 0.1 | 6.7 | 56.0* | -11.7
Cc1ccc(OCCNCC(O)COc2ccccc2)cc1 (stereo not given) | 45.2* | -23.8 | 0.4 | 0.5 | -13.6 | -14.8
N/C(=N\OC(=O)c1ccccc1F)c1ccc([N+](=O)[O-])cc1 | 14.7 | 2.4 | 1.7 | ? | 15.4 | -4.2
O=C(CN1C(=O)c2ccccc2C1=O)Nc1ccccc1N1CCOCC1 | -18.4 | -1.2 | -0.6 | 4.4 | -3.1 | -0.4
COc1ccc(C(=O)NC2CC3CCCC(C2)N3Cc2ccccc2)cc1OC (stereo not given) | 81.7* | -31.4 | 0.1 | -4.9 | -5.4 | -1.4
CC1CCCN(CCCNC(=O)c2ccc(NC(=O)C3=CSCCO3)cc2)C1 (stereo not given) | -2.1 | -0.3 | 0.3 | -1.1 | -18.3 | -6.3
C/C(=N\NC(=O)c1nnn(-c2nonc2N)c1CN(C)c1ccccc1)c1ccccc1O | 7.9 | -7.7 | 0.5 | -0.7 | -1.4 | -1.6
COc1ccc2nc(C(=O)Nc3ccccc3OC)ccc2c1 | . | . | . | . | . | 11.8
Cc1ccc(C(C)C)c(OCc2nc(-c3nonc3N)no2)c1 | 33.0* | 5.7 | -0.6 | 0.9 | -5.6 | -2.1
CCc1c(C)sc2nc(C(C)C)nc(SCC(=O)N3CCc4ccccc4C3)c12 | 43.7* | -1.9 | -0.4 | -0.9 | -2.0 | 4.9
COc1cccc(-c2nc(NC(C)C)c3ccccc3n2)c1O | 32.5* | 10.5 | 11.8 | 0.1 | 12.0 | 35.0
Cc1cccc(CN2CCC(CNC(=O)Nc3cn(CC(C)C)c(=O)c4ccccc34)CC2)c1 | . | . | . | . | . | 14.0
Cc1cc(=O)nc2c3ccccc3n(C(C)C(=O)Nc3cc(F)ccc3F)n12 (stereo not given) | . | . | . | -2.1 | -11.0 | -6.6
COC(=O)c1ccc(C)c(NC(=O)c2ccc(CN3CCc4ccccc4C3)cc2)c1 | 77.9* | -28.7 | 22.0 | -8.0 | -26.2 | -3.5
CC(C)(C)c1ccc(C(=O)O/N=C(\N)c2ccccc2)cc1 | 26.9 | -4.2 | 1.1 | 40.1* | 19.0 | -4.0
COc1ccccc1/C=C/C=C1\Oc2cc(OC(=O)C(C)(C)C)ccc2C1=O | . | . | . | . | . | 7.7
O=C(NCCN1CCc2ccccc2C1)C1CCN(S(=O)(=O)N2CCCCC2)CC1 | -3.7 | -10.2 | 34.1* | 1.6 | -6.0 | -0.1
O=C(CSCc1cccc(Br)c1)N/N=C/c1ccc2c(c1)OCO2 | 33.5* | -0.2 | 0.0 | -3.5 | -6.6 | -4.9
Cc1ccc(NC(=O)C2=Cc3cc(Cl)ccc3OC=C2)cc1 | . | . | . | . | . | 0.7
CC(CC(=O)c1ccc(Cl)cc1)CC(=O)c1ccc(Cl)cc1 | . | . | . | . | . | 8.4
CN(Cc1ccc(F)cc1)C(=O)c1cc(COc2ccc(-n3cncn3)cc2)on1 | -9.7 | 1.9 | 0.4 | 1.9 | 66.6* | -5.7
